An excerpt weighted towards active compounds, which were near 4.3% of everything screened.
sPLA2-III inh: human group III sPLA2 inhibitors, primary screen, biochemical, QFRET, BODIPY PC-A2 liposome substrate; Group 3 secretory phospholipase A2 (Homo sapiens), Q9NZ20; QFRET BODIPY PC-A2 liposome hydrolysis, fluorescence; inhibition, % at 12.2 µM; hit rate 0.56% among 370,000;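 active = inhibition above mean plus 3 SD of compounds lying within the high and low control bounds, cut at about 19% in these data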
ADAM10 inh: human ADAM10 inhibitors, primary screen, biochemical, QFRET, HTS; AID 720582, 2013; hit rate 0.62% among 370,000; inhibition, % at 7 µM; recombinant ADAM10, EDANS/DABCYL FRET peptide cleavage, 3 h;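 active = inhibition above a per-campaign cutoff equal to the mean of compounds falling between control-based bounds plus 3 SD, cut at about 20% in these data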
ADAM17 inh: ADAM17 inhibitors, primary screen, biochemical, QFRET. Disintegrin and metalloproteinase domain-containing protein 17 (Homo sapiens), P78536. recombinant ADAM17, EDANS/DABCYL FRET peptide cleavage. inhibition, % at 6.95 µM. hit rate 0.83% among 370,000. AID 720648, 2013;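 active = inhibition above the mean of compounds lying between control limits plus 3 SD, set per campaign, cut at about 8.5% in these data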
Target sequence (P78536 215-824 limits assumed): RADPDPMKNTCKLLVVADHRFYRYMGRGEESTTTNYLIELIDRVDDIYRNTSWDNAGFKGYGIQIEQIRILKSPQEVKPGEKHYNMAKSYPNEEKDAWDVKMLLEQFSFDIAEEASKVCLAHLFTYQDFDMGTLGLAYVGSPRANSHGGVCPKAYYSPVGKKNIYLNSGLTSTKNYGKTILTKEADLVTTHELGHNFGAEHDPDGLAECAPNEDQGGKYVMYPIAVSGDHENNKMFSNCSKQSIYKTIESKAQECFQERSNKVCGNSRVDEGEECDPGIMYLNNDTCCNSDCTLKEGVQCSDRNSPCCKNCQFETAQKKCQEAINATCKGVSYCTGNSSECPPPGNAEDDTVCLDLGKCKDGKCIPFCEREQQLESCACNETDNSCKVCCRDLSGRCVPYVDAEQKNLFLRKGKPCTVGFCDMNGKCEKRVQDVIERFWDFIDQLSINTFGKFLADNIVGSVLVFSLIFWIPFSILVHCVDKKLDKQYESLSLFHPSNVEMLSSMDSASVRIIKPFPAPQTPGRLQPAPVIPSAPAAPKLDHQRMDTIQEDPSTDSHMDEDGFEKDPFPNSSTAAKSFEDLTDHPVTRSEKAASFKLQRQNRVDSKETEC
GRIN3A LBD mod: binders of NR3A ligand-binding domain, primary screen, biophysical, differential scanning fluorimetry, uHTS; Tm shift relative to glycine control, % at 25 µM; hit rate 2.5% among 340,000; NR3A LBD differential scanning fluorimetry, Tm shift; 0% = protein alone, 100% = glycine-bound protein;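 active = melting temperature shift of at least 10% of the positive control shift, at one fixed dose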
FAS TE block: FAS thioesterase domain inhibitors, primary screen, biochemical, fluorescence intensity, uHTS. Fatty acid synthase (Homo sapiens), P49327. recombinant FAS-TE, OMFH fluorogenic substrate, fluorescence endpoint. inhibition, % at 15 µM. hit rate 0.67% among 360,000. AID 602261, 2012;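 active = compounds whose normalised, plate-corrected inhibition of enzyme fluorescence in the single-dose primary screen is 50% or more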
hGIII sPLA2 conf: human group III sPLA2 inhibitors, confirmation, biochemical, QFRET, triplicate | shares compounds with sPLA2-III inh | recombinant hGIII-sPLA2, BODIPY PC-A2 QFRET fluorescence | inhibition, % at 12.2 µM | hit rate 34% among 2,000 | AID 743280, 2014;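 active = mean inhibition across triplicates above the hit cutoff set in the earlier primary screen, cut at about 19% in these data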
BODIPY interf: 535nm fluorescence optical interference, confirmation, artefact control for HGIII-sPLA2 inhibitor project, biochemical, QFRET; hit rate 8.5% among 2,000; inhibition, % at 12.2 µM; shares compounds with sPLA2-III inh; AID 743282, 2014; BODIPY FL product fluorescence interference;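 active = average inhibition above the solvent-only control mean plus 3 SD, cut at about 6% in these data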
BODIPY interf DR: 535nm fluorescence optical interference, dose response, artefact control for HGIII-sPLA2 inhibitor project, biochemical, QFRET; shares compounds with sPLA2-III inh; BODIPY FL product fluorescence interference, cell-free; IC50, µM; 240 tested, under 10 active; AID 743455, 2014;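 active = IC50 at or below 10 µM; inactive = IC50 above 10 µM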
Numbers stand for hits; 0 = inactive; - = not tested or not shown; ! = repeats disagree.

SMILES	sPLA2-III inh	ADAM10 inh	ADAM17 inh	GRIN3A LBD mod	FAS TE block	hGIII sPLA2 conf	BODIPY interf	others
Cc1cc(Br)ccc1NC(=O)CCSc1ccccc1	0	0	0	0	0	-	-
COc1cccc(-c2nnc3n2N=C(c2ccc(Cl)cc2)CS3)c1	0	0	0	-	-	-	-
COc1ccc(NC(=O)c2[nH]c(C)c(C(C)=O)c2C)cc1Cl	0	0	0	0	0	-	-
Cc1ccc(NC(=O)c2ccco2)c([N+](=O)[O-])c1	0	0	0	0	0	-	-
C#CCN1CC(N2CCN(CCO)CC2)CS1(=O)=O (configuration not stated)	0	0	0	-	-	-	-
C=CCN1C(=O)c2ccc(C(=O)OCC(=O)Nc3ccccc3OC)cc2C1=O	20	0	0	0	0	0	0
O=C(Nc1ccc2c(c1)OCO2)Nc1ccc2c(c1)OCO2	0	0	0	0	0	-	-
Oc1ccccc1C=NNC(=S)NC1CC2C=CC1C2 (configuration not stated)	20.6	0	0	-	0	23.6	0
COC(=O)C1=C(C)N(C)C(=NCc2ccc(OC)cc2)NC1c1ccc(C(F)(F)F)cc1 (configuration not stated)	0	0	0	-	-	-	-
CCOC(=O)N1CCN(C(=O)C[C@H]2C[C@@]3(C(=O)OC)C(=C[C@H](C(C)C)O[C@@H]3C3CC3)N(CCC3=CCCCC3)C2=O)CC1	0	0	0	-	-	-	-
COc1cc2c(cc1OC)C(c1ccc([N+](=O)[O-])cc1)NCC2 (configuration not stated)	19.5	0	0	0	0	0	0
Cc1cccc(N2CCN(C(=O)CCN3C(=S)NC(C)(C)CC3C)CC2)c1C (configuration not stated)	28	0	0	0	0	0	0
Cc1ccc(C(=O)Nc2nc(C(N)Cc3ccc(C(F)(F)F)cc3)cs2)cc1 (configuration not stated)	22.8	0	0	-	0	0	0
CC1=CC(C)(C)NC(=S)N1c1ccc(Cl)cc1	20	0	0	0	0	21	0
Cc1ccc(NC(=O)CS(=O)CC(=O)NCCCc2ccccc2)cc1Cl (configuration not stated)	0	0	0	0	0	-	-
O=C(/C=C/c1cccs1)c1ccc([N+](=O)[O-])cc1	21	0	0	0	0	0	0
O=C(Nc1ccc(-c2nnc3n2CCCCC3)cc1)c1cc2ccccc2o1	0	0	0	0	0	-	-
O=C(Nc1nc2ccccc2[nH]1)c1cc(F)cc(F)c1	24	0	0	0	0	21	0
O=C(NC(=S)N(CC1CCC1)CC1CCCO1)c1cccc([N+](=O)[O-])c1 (configuration not stated)	20.2	0	0	0	0	20.3	0
C[N+]1(C)[C@H]2CC[C@H]1CC(OC(=O)C(O)c1ccccc1)C2 (some centres not stated)	0	0	0	-	-	-	-
Cc1ccc(C)c(NC(=S)NNC(=O)c2csc(C)c2C)c1	21	0	0	0	0	38	0	BODIPY interf DR=0
CC(C)CCN1C(=O)COc2ccccc2C1c1nnnn1-c1ccc2c(c1)OCCO2 (configuration not stated)	0	0	0	-	-	-	-
O=C(OC12CCCN(C1)/C(=C/c1ccc(Cl)cc1)C2)c1ccco1 (configuration not stated)	0	0	0	-	-	-	-
CCN(CC)C(=O)[C@H]1CC(CC(=O)NCc2cccc(C(F)(F)F)c2)C(=O)N2CCc3c([nH]c4ccccc34)[C@]12C (some centres not stated)	0	0	0	0	0	-	-
O=C(c1ccc(O)c(Br)c1)c1cc(Br)ccc1O	0	0	0	0	0	-	-
N/C(=N\OC(=O)/C=C/c1ccccc1)c1ccncc1	0	0	0	0	0	-	-

Assay outcomes as filed in PubChem BioAssay.
